Consider 37 compounds from PubChem BioAssay AID504710 (Sanford-Burnham Center for Chemical Genomics, 2011).

A number with no mark means an inactive call. Calls of active or inactive are those of the source.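 Rule for the calls: active = inhibition reaching about 16% in any single replicate (limit read from the data); inactive = the rest.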

What is called inhibition is the change of the read-out against control, counted positive when it falls.

For the assay, the target named is Hexokinase HKDC1 (Homo sapiens) (UniProt Q2TB90). Kind of assay: compounds lowering human HKDC1 activity – biochemical, single concentration, confirmation (AID 504710). Particulars: recombinant HKDC1, G6PDH/diaphorase/resazurin fluorescence; at 20 µM; active compounds read high. A general note: The colour change of resazurin is a common sign of viable cells or microbes.
Hexokinase HKDC1 (Homo sapiens), sequence (Q2TB90 whole entry, looked up): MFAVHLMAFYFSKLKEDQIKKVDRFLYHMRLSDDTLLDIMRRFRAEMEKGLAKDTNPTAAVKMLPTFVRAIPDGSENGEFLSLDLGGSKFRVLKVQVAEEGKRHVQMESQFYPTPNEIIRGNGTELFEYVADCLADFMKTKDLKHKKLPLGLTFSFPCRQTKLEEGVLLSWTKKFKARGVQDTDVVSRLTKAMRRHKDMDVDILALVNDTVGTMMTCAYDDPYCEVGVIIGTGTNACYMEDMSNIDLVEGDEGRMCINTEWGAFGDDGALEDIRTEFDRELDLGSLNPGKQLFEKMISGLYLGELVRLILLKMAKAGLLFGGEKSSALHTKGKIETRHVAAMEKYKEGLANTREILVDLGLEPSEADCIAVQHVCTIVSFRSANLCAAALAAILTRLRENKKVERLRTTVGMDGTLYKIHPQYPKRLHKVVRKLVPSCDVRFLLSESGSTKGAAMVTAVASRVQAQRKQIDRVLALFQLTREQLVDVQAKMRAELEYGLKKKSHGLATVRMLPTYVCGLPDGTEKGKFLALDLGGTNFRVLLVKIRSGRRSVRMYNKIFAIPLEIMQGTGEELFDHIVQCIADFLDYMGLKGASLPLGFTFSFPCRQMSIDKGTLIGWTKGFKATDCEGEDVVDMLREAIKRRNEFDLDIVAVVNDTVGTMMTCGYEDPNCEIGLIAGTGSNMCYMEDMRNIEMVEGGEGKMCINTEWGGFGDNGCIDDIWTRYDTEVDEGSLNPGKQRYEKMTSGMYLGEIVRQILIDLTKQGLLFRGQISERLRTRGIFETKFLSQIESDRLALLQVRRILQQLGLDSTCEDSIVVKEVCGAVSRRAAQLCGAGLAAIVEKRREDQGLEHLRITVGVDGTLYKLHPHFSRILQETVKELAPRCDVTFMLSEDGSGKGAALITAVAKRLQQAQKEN
As for `O=C1C(Cl)=C(N2CCCCC2)C(=O)C(Cl)=C1c1cnc(N2CCCCC2)s1`, the inhibition was 49.4% (active). With `COC(=O)Cn1c2ccc(F)cc2c2nc(C)sc21` the figure was -90.4%.

`CC(NNC(=S)N1CCN(c2ccccn2)CC1)c1nccc2ccccc12` (configuration not stated): the inhibition is -74.7%.

Turning to `CCCCC(CC)CN=C(N)NC(N)=NCCCCCCN=C(N)NC(N)=NCC(CC)CCCC` (configuration not stated), the inhibition is 45.9% (active). As for `O=C(O)c1ccc(NC2=C/C(=N/S(=O)(=O)c3ccccc3)c3ccccc3C2=O)cc1`, the figure is 76% (active); as for `O=C(O)c1cc(N2N=C(C(F)(F)F)/C(=C/C=C/c3ccco3)C2=O)ccc1Cl`, 57.5% (active). On to `O=C(O)CSc1cc(NS(=O)(=O)c2ccc(Cl)cc2)c2ccccc2c1O`, for which the inhibition is 45.6% (active). With `COC1=CC(=O)C(OC)=C(OC)C1=O` the figure was 71.9% (active); with `O=S(=O)(O)c1ccc(O)c2cc(Nc3ccccc3)ccc12`, 44.1% (active); with `CC(=O)NC1C(=O)N(CCN2CCOCC2)c2ccc(C)cc21` (configuration not stated), 69.7% (active).

Turning to `CCCCC(=O)NC(c1ccc(N(CC)CC)cc1)c1ccc2cccnc2c1O` (configuration not stated), the inhibition is -59.3%.

Regarding `CCOC(=O)/C=C(\C)Sc1cc(O)c2ccccc2c1O`, the inhibition is 53.6% (active). As for `Cc1cc(C)n2nc(SCc3nnc(SCc4ccccc4C)s3)nc2n1`, the figure is 69.2% (active). On to `O=C1C(Cl)=C(NCc2cccnc2)C(=O)c2ccccc21`, for which the inhibition was -45.1%.

`CCCCN(CCCC)C(=S)N/N=C/c1c(C)[nH]n(-c2ccccc2)c1=O`: the inhibition was -65%. In the case of `O=c1c2ccccc2nc2n1CCC2`, the inhibition is 67.1% (active). Take `Cc1ccccc1NC1=C/C(=N\S(=O)(=O)c2ccc(C(=O)O)cc2)c2ccccc2C1=O`: the inhibition was 71.3% (active). As for `CC(=O)NC1C(=O)N(CCN2CCOCC2)c2ccc(Cl)cc21` (configuration not stated), the figure is 60.6% (active); as for `CCOC(=O)c1c(NC(=O)CSc2nnnn2-c2ccc(OC)cc2)sc(C)c1C`, -42.3%. As for `O=C(c1ccccc1)c1n[nH]c(-c2ccccc2)cc1=O`, the figure is 16.3% (active); as for `S=C(NN=C(c1ccccc1)c1ccccn1)N(Cc1ccccn1)Cc1ccccn1`, -59.4%. As for `N#Cc1ccc(CSc2nnc(NC(=O)c3ccc4ncsc4c3)s2)cc1`, the figure is 40.7% (active); as for `O=C(O)c1ccccc1-c1c2cc(I)c(=O)c(I)c-2oc2c(I)c(O)c(I)cc12`, 43.5% (active). For the compound `CC(=O)NC1C(=O)N(CCN2CCOCC2)c2ccc(F)cc21` (configuration not stated), the inhibition is 61.1% (active). As for `O=C(O)c1ccc(S(=O)(=O)/N=C2\C=C(Nc3ccccc3F)C(=O)c3ccccc32)cc1`, the figure is 75.7% (active).

Turning to `CC(C)(C)c1nnc(N/N=C/c2cc(Br)ccc2O)n(N)c1=O`, the inhibition was -48.8%.

`COc1cc(/C=C2\SC(c3ccc(C)cc3)=NC2=O)ccc1O`: the inhibition is 32.2% (active). With `N#C/C(=C(/O)CCl)c1nc2c(s1)CCc1ccccc1-2` the figure was 46.1% (active); with `O=NNc1nc2ccccc2n1Cc1ccccc1`, -44.2%; with `O=S(=O)(Nc1cc(Sc2ncn[nH]2)c(O)c2ccccc12)c1ccccc1`, 48.4% (active).

Regarding `O=C1C(Cl)=C(NC(=O)c2ccccc2)C(=O)C(Cl)=C1NC(=O)c1ccccc1`, the inhibition was 41.4% (active). With `CNCc1ccccc1Sc1cc(O)ccc1O` the figure was 64.6% (active); with `Nn1cnnc1N/N=C/c1cc(Br)cc(Br)c1O`, -31.9%. As to `Cc1nc([N+](=O)[O-])c(Br)n1CC(=O)c1ccc2ccccc2c1`, the inhibition was 40.1% (active).

In the case of `COc1cc(OC)cc(C(=O)NC(=S)NNC(=O)c2cnccn2)c1`, the inhibition is -40%. On to `Cc1ccc2cc(CCNC(=O)c3ccc(S(=O)(=O)N4CCCCC4)cc3)c(=O)[nH]c2c1`, for which the inhibition was 39.8% (active). With `Cc1nc2c3cc(F)ccc3n(Cc3ccccc3)c2s1` the figure was -61.3%.
